High-throughput results: PubChem BioAssay, National Center for Advancing Translational Sciences (NCATS)
Sampled rows, rich in hits. Any-hit rate of the full collection: about 9.2%.
FLuc modulator – inhibits or activates purified firefly luciferase, miR-21 counter-screen; P08659; purified FLuc, Km substrates, luminescence inhibition; Potency, µM (top dose mostly 57.5 µM), actives largely listed as inhibitors; 6.9% of 360,000 active; AID 588342; also: nearly all actives have a fitted effect of over 55% in size
Target sequence (P08659 whole entry, looked up): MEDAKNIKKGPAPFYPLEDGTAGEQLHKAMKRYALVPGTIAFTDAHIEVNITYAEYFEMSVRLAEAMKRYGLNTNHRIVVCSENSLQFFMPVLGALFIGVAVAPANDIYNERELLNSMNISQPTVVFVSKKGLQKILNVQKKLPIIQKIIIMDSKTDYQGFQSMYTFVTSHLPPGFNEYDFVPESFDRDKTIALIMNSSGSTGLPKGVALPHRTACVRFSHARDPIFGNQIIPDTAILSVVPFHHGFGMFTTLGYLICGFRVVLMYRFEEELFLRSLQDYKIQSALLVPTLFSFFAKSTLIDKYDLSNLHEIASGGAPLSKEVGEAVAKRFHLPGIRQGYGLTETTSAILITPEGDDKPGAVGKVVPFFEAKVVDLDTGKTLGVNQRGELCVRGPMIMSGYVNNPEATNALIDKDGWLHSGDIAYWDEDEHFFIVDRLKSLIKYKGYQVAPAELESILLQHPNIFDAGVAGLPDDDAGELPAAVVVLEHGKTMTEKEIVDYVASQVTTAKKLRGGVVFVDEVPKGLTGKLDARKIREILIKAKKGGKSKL
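Purified P. pyralis luciferase (10nM final) with 10uM D-luciferin and 10uM ATP (Km levels) in 50mM Tris acetate pH 7.5, 10mM Mg acetate, 0.01% Tween-20, 0.05% BSA; qHTS 6-point titration, ~60 µM downward; luminescence read.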
SMN2 splice enh – SMN2 splice variant enhancement | AID 1458 | HEK293 SMN2-luciferase splicing reporter, luminescence, 30-36 h | 2.8% of 210,000 active | Potency, µM (doses to about 46.1 µM), hits mostly activators; also: nearly all actives have a fitted effect of over 55% in size
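HEK293 cells carry an SMN2 minigene-luciferase reporter in which exon 7 inclusion puts luciferase in frame. Cells were seeded at 2000 cells/well, attached for 10-12 hours, then exposed to compounds for 30-36 hours at 37C before ONE-Glo luminescence.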
NPC1 prom act – NPC1 promoter activation. Potency, µM (highest dose often 9.22 µM), most hits filed as activators. 2.4% of 320,000 active. AID 485313. Huh7 NPC1 promoter luciferase reporter, 24 h; also: nearly all actives have a fitted effect of over 60% in size
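NPC1 promoter–luciferase Huh7 cells; 24 h compound; luminescence.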
ELG1 repair inh – inhibitors of ELG1-dependent DNA repair in HEK293T cells | HEK293T ELG1-luciferase reporter, luminescence, 16 h; DNA damage induced by 5-fluorouridine | Potency, µM (doses to about 46.1 µM), hits mostly inhibitors | 2.3% of 330,000 active | AID 504467; also: nearly all actives have a fitted effect of over 55% in size
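Luminescence from the luciferase reporter, measured 30 min after ONE-Glo reagent at room temperature, was the read-out. Beforehand, 2,000 cells per well were exposed for 16 hr at 37 °C to 5-fluorouridine together with compound or vehicle.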
ELG1 genotoxic – induces genotoxicity in HEK293T cells with luciferase-tagged ELG1; HEK293T ELG1-luciferase reporter, luminescence, 16 h; Potency, µM (top dose mostly 46 µM), hits mostly activators; 1.3% of 330,000 active; AID 504466; also: nearly all actives have a fitted effect of over 60% in size
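DMSO vehicle served as control against compound-treated ELG1-luciferase HEK293T cells; exposure lasted 16 hr at 37 °C and 5% CO2, followed by ONE-Glo luminescence detection after 30 min.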
Rab9 prom act – activates the Rab9 promoter; Potency, µM (top dose mostly 9.22 µM), actives largely listed as activators; Huh7 Rab9 promoter-luciferase reporter, luminescence, 24 h; AID 485297; 2.8% of 320,000 active; also: nearly all actives have a fitted effect of over 60% in size
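Huh7 cells stably carrying a Rab9 promoter-luciferase reporter, 1500 cells per well in OP-MEM I with 10% FBS, treated with compound 24 hours at 37C. Luciferase activity read by luminescence after 10 minutes with Amplite reagent.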
Hits are given with their value. Calls follow the shape of the dose curve; as a rule, active = well fitted curve in the direction sought with a large enough effect; inconclusive = small, poorly fitted or top-dose-only effect, or another doubt; inactive = no such curve, though single readings can be large; an effect the other way counts as inactive or inconclusive.

`COc1ccc2[nH]c3c(c2c1)CCN1C(=O)C(CC(=O)NCc2ccco2)C[C@H](C(=O)N2CCCCC2)[C@@]31CCc1ccccc1` (stereo not given in full) gave ELG1 repair inh inconclusive and ELG1 genotoxic inactive.
For CCCCOc1ccc(CNC(=S)N/N=C/c2ccc(OC)c(OC)c2)cc1 the results were FLuc modulator inconclusive, SMN2 splice enh inactive, NPC1 prom act inactive, ELG1 repair inh 8.2µM, ELG1 genotoxic inactive and Rab9 prom act inactive.
For COc1ccc(NC(=O)COC(=O)/C=C/c2ccc(OC)c(S(=O)(=O)N3CCOCC3)c2)cc1 the results were FLuc modulator inactive, SMN2 splice enh inactive, NPC1 prom act inactive, ELG1 repair inh inactive, ELG1 genotoxic inactive and Rab9 prom act inactive.
Screening Cc1ccc(NNC(=O)c2ccno2)c(C)c1 returned FLuc modulator inactive, NPC1 prom act inactive, ELG1 repair inh 13µM, ELG1 genotoxic inactive and Rab9 prom act inactive.
CCN1C(=O)c2cccc3c(S(=O)(=O)Nc4ccccc4)ccc1c23 was read as FLuc modulator inactive, SMN2 splice enh 20µM, NPC1 prom act inactive, ELG1 repair inh inconclusive, ELG1 genotoxic inconclusive and Rab9 prom act inactive.
For COc1cccc(NC(=O)C(=O)NCc2ccncc2)c1 the results were FLuc modulator 19µM, SMN2 splice enh 12.6µM, NPC1 prom act inactive, ELG1 repair inh inconclusive, ELG1 genotoxic inconclusive and Rab9 prom act inconclusive.
For Cc1cc(NC(=O)NC(=O)c2ccccc2F)no1 the results were FLuc modulator inconclusive, NPC1 prom act inconclusive, ELG1 repair inh inconclusive, ELG1 genotoxic inconclusive and Rab9 prom act 3.5µM.
Screening CCOc1ccc(S(=O)(=O)NCC(c2ccc(N(C)C)cc2)N2CCCC2)cc1 (stereo not given) returned FLuc modulator inactive.
Screening O=C(O)c1cc2cc(OCc3ccccc3)ccc2[nH]1 returned FLuc modulator 19µM, SMN2 splice enh inactive, NPC1 prom act inactive, ELG1 repair inh inactive, ELG1 genotoxic inactive and Rab9 prom act inactive.
`COC(=O)c1ccc(NC(=O)CCN2CCCCC2)cc1` gave FLuc modulator inactive, SMN2 splice enh inactive, NPC1 prom act inactive, ELG1 repair inh inactive, ELG1 genotoxic inactive and Rab9 prom act inactive.
For COCc1nnc(NC(=O)c2cccc(NC(=O)c3ccccc3)c2)s1 the results were FLuc modulator 19µM, NPC1 prom act inactive, ELG1 repair inh inactive, ELG1 genotoxic inactive and Rab9 prom act inactive.
Fc1ccccc1Nc1ncnc2c1nc1n2CCCCC1 was read as FLuc modulator 12µM.
Screening O=C(CCN1C(=O)/C(=C\c2ccccc2F)SC1=S)Nc1ccc(C(=O)O)c(O)c1 returned FLuc modulator 5.4µM, NPC1 prom act inactive, ELG1 repair inh inactive, ELG1 genotoxic inactive and Rab9 prom act inactive.
Screening CC1(C)Cc2nc3sc(C(=O)O)c(N)c3cc2CS1 returned FLuc modulator inconclusive, SMN2 splice enh inactive, NPC1 prom act inactive, ELG1 repair inh inactive, ELG1 genotoxic inactive and Rab9 prom act inactive.
For COc1cc2c(C#N)c(N3CCN(c4ccccc4OC)CC3)nc(N)c2c(N)n1 the results were FLuc modulator 24µM, SMN2 splice enh inactive, NPC1 prom act inactive, ELG1 repair inh 9.2µM, ELG1 genotoxic inactive and Rab9 prom act inactive.
For CCC(=O)c1ccc(OCC(=O)OCC(=O)c2cc(C)n(CC3CCCO3)c2C)cc1 (stereo not given) the results were FLuc modulator inactive, NPC1 prom act inactive, ELG1 repair inh inactive, ELG1 genotoxic inactive and Rab9 prom act inactive.
`CCCS(=O)(=O)Nc1ccc(N2CCCCC2)c(S(=O)(=O)Nc2ccccc2OC)c1` gave FLuc modulator inactive, NPC1 prom act inactive, ELG1 repair inh inactive, ELG1 genotoxic inactive and Rab9 prom act inactive.
`COc1cc(/C=C/c2ccc3cccc(O)c3n2)cc(Br)c1OC` gave FLuc modulator 4.8µM, NPC1 prom act 2.8µM, ELG1 repair inh inconclusive, ELG1 genotoxic 23µM and Rab9 prom act 4µM.
`Cc1cc(C)n(-c2nnc3c4ccccc4n(C)c3n2)n1` gave FLuc modulator 4.78µM, NPC1 prom act 1.41µM, ELG1 repair inh inconclusive, ELG1 genotoxic inconclusive and Rab9 prom act 2.51µM.
Screening CC1=NN(c2cccc(C(=O)O)c2)C(=O)/C1=C\C=C\c1ccco1 returned FLuc modulator 2.7µM, SMN2 splice enh inactive, NPC1 prom act inactive, ELG1 repair inh inconclusive, ELG1 genotoxic inconclusive and Rab9 prom act inactive.
COc1ccc(NC(=O)Cn2c(=O)oc3cc(S(=O)(=O)NC(C)C)ccc32)cc1OC was read as FLuc modulator inactive.
Cc1ccc(NC2=C/C(=N\S(=O)(=O)c3cccs3)c3ccccc3C2=O)c(C)c1 was read as FLuc modulator inconclusive, SMN2 splice enh inactive, NPC1 prom act inconclusive, ELG1 repair inh inconclusive, ELG1 genotoxic inactive and Rab9 prom act inconclusive.
For COc1cc(NC(=O)C2CCC(CNc3c(N4CCC(C)CC4)c(=O)c3=O)CC2)cc(OC)c1 (stereo not given) the results were FLuc modulator inactive, SMN2 splice enh inactive, NPC1 prom act inactive, ELG1 repair inh inconclusive, ELG1 genotoxic inconclusive and Rab9 prom act inactive.
Screening CCS(=O)(=O)c1ccccc1C(=O)N(Cc1cccnc1)c1nc2cc(C)c(C)cc2s1 returned FLuc modulator 21µM.
`COC(=O)c1ccc(CSc2ncnc3c2nnn3-c2ccc(OC)cc2)o1` gave FLuc modulator 21µM, SMN2 splice enh inactive, NPC1 prom act inactive, ELG1 repair inh inactive, ELG1 genotoxic inactive and Rab9 prom act inactive.
CC(C)(C)OC(=O)C[C@H]1C/C=C\C[C@@H](CC(=O)N(CCO)Cc2ccccc2)C(=O)NC[C@H](c2ccccc2)OC1=O was read as ELG1 repair inh 18.3µM and ELG1 genotoxic inactive.
Screening CCOC(=O)c1cccc(NC(=O)N2CC(CC)Sc3ccccc32)c1 (stereo not given) returned FLuc modulator inactive.
`COc1ccc(C2C(=O)N(C3CCC(C)CC3)CC(=O)N2CCc2ccccc2)cc1OC` (stereo not given) gave FLuc modulator inactive.
For CC1CCc2nc(NC(=O)C3COc4ccccc4O3)sc2C1 (stereo not given) the results were FLuc modulator 0.536µM, SMN2 splice enh inactive, NPC1 prom act inconclusive, ELG1 repair inh inconclusive, ELG1 genotoxic inconclusive and Rab9 prom act inconclusive.
For O=C(NCCCn1ccnc1)c1ccc(N2CCCCCC2)c([N+](=O)[O-])c1 the results were FLuc modulator inactive, SMN2 splice enh inactive, NPC1 prom act inactive, ELG1 repair inh 9.2µM, ELG1 genotoxic inactive and Rab9 prom act inactive.
`O=C1c2ccccc2CCC12N=NCC2c1ccccc1` (stereo not given) gave FLuc modulator 17µM, SMN2 splice enh inactive, NPC1 prom act inactive, ELG1 repair inh inconclusive, ELG1 genotoxic inactive and Rab9 prom act inactive.
Cn1cc(/C=C2\SC(=S)N(NC(=O)c3ccccc3)C2=O)c2ccccc21 was read as FLuc modulator inconclusive, SMN2 splice enh inactive, NPC1 prom act inactive, ELG1 repair inh inactive, ELG1 genotoxic inactive and Rab9 prom act inactive.
Screening Cc1ccc(NCCC(=O)c2cccs2)cc1Cl returned FLuc modulator inconclusive, SMN2 splice enh inactive, NPC1 prom act inactive, ELG1 repair inh inconclusive, ELG1 genotoxic 20.6µM and Rab9 prom act inactive.
For CCOC(=O)C1CCN(C(=O)CN2c3ccc(C(C)C)cc3-c3ccccc3S2(=O)=O)CC1 the results were FLuc modulator inactive.
